Bioassay records as filed in PubChem BioAssay.
HPGD inh – inhibitors of human 15-hydroxyprostaglandin dehydrogenase (HPGD). actives 4.3% (n = 150,000). Potency, µM, for inactives: at the top dose activity change, negative = inhibition, actives largely listed as inhibitors. AID 894. P15428. purified HPGD, NADH fluorescence kinetic, PGE2 substrate; further: potency means the concentration at half of the fitted maximal effect
Target sequence (P15428 whole entry, looked up): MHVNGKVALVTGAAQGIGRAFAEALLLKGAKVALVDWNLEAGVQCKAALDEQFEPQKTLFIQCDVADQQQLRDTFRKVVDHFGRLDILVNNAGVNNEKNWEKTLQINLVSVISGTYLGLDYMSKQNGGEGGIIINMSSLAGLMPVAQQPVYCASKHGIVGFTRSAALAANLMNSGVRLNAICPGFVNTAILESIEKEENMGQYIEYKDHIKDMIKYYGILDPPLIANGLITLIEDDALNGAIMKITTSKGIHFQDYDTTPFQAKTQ
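20 nM HPGD preincubated 15 min at room temperature with compound in 50 mM Tris-HCl pH 8, 0.01% Tween 20. Started with 1 mM NAD+ and 30 uM prostaglandin E2; NADH fluorescence (360/450 nm) read 5 times over 30-s intervals, last minus first.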
IMPase inh – IMPase inhibition in cells; AID 901; inhibition (IP1 accumulation), % at 46.1 µM; 120,000 tested, under 10 active; P97697; CHO-M1 cells, IP1 accumulation, HTRF TR-FRET ratio; active means well fitted curve in the direction sought with a large enough effect in the signal ratio, not every such curve was filed as active; inconclusive means small, poorly fitted or top-dose-only effect, or a change in a side signal; inactive means no such curve, though single readings can be large or run the other way; the % refers to the signal ratio;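 further: cells stimulated with carbachol in lithium chloride buffer; plate controls were DMSO basal wells for no effect and reference inhibitor wells for full effect; higher means more IMPase inhibition seen as more IP1 and lower FRET ratio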
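CHO-M1, 2000 cells/well, cultured 16–30 h; cpd up to 46 uM; carbachol (50 uM solution, stimulation buffer w/ 50 mM LiCl, pH 7.4), 30 min 37C; IP-One TR-FRET, 10 min RT; Ex 320/Em 665, 620; Hill-fit AC50.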
PNC assembly inh – blocks assembly of the perinucleolar compartment. PC3M PTB-GFP, PNC prevalence imaging, 16 h; active compounds read low. activity change (PNC), negative = inhibition, % at 10 µM. actives 3.1% (n = 140,000);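 active means readout at or below -70, meaning at least 70% loss of cells showing the perinucleolar compartment, a nuclear body marking cancer cells; inconclusive means readout between -30 and a set limit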;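 further: plate controls were DMSO wells for no effect and camptothecin positive control wells for full effect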
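Compounds are pinned in duplicate onto adhered PC3M cells stably expressing GFP-tagged PTB and incubated 16 h at 37 C. Cells are then fixed, nuclei stained with Hoechst, and PNC-positive cells counted.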
KinaseGlo FLuc – counter-screen: inhibitors of Kinase-Glo firefly luciferase | Q27757 | Kinase-Glo luciferase, ATP luminescence, 8 min | Potency, µM (series often up to 38.3 µM), inactives show at the highest dose activity change, negative = inhibition, hits mostly inhibitors | actives 0.28% (n = 200,000) | AID 1379; active means well fitted inhibition curve with a large enough effect; inconclusive means small, poorly fitted or top-dose-only effect; further: potency means the concentration at half of the fitted maximal effect; nearly all actives have a fitted effect of over 60% in size
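Compounds were added to a substrate mix at pH 7.2 (50 mM imidazole, 10 uM ATP, within the enzyme's linear range), followed by Kinase-Glo detection reagent; luminescence was measured after 8 minutes at ambient temperature.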
ALDH1A1 block – inhibitors of human aldehyde dehydrogenase 1A1; P00352; Purified ALDH1A1, NADH fluorescence, propionaldehyde substrate; Potency, µM (doses to about 75.3 µM), for inactives: at the highest dose activity, negative = inhibition, most hits filed as inhibitors; actives 7.3% (n = 220,000); AID 1030;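 further: potency means the concentration at half of the fitted maximal effect; plate controls were no enzyme wells and a reference inhibitor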
Target sequence (P00352 whole entry, looked up): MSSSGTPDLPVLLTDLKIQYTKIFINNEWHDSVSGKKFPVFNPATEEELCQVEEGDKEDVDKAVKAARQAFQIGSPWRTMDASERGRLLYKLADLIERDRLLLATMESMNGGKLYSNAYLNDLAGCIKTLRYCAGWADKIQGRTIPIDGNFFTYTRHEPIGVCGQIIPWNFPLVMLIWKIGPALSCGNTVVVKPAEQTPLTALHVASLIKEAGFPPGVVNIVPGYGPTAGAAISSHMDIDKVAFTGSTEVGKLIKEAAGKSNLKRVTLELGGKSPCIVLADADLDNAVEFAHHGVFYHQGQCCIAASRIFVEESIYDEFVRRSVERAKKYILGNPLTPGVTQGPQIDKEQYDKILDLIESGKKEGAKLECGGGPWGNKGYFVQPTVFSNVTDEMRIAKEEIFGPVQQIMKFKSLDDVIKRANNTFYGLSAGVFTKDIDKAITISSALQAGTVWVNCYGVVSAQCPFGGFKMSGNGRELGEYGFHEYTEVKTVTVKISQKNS
LMNA splice mod – modulators of lamin A splicing. HeLa LMNA splicing GFP/RFP minigene ratio, 48 h. Potency, µM (top dose mostly 46.1 µM), for inactives: top-dose ratio change, negative = inhibition, hits mostly inhibitors. actives 0.01% (n = 200,000). AID 1487; active means well fitted inhibition curve with a large enough effect in the signal ratio, with a control signal flat, not every such curve was filed as active; inconclusive means small, poorly fitted or top-dose-only effect, or effect the other way, or a change in a side signal; the % refers to the signal ratio; further: potency means the concentration at half of the fitted maximal effect
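S3 HeLa stable clones carrying a lamin A-EGFP splicing minigene plus DsRed2 were seeded at 600 cells/well in Opti-MEM with 2% FBS, pin-dosed and incubated 48 h at 37°C. Acumen cytometry (488 nm) gave the GFP/RFP total-intensity ratio.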
* = called active by the depositor; ? = inconclusive; . = no result given; [ ] = remark or other dose. A selection: hits, their analogues and other compounds. The true share with any hit is near 10%. Unless noted, the call rests on the fitted dose curve; in most records, active means well fitted inhibition curve with a large enough effect (not every such curve was filed as active); inconclusive means small, poorly fitted or top-dose-only effect, or another doubt; inactive means no such curve, though single readings can be large or run the other way. Unless noted, on the % scale 0 is the no-effect control and ±100 the full control effect.

SMILES | HPGD inh | IMPase inh | PNC assembly inh | KinaseGlo FLuc | ALDH1A1 block | LMNA splice mod
O=C(c1ccccc1)c1ccc(OCCn2cnc3ccccc3c2=O)cc1 | 4.5µM* | 19 | ? | 0% | ? | 11%
CCOc1ccc(N(C)C(=O)C2CCN(S(=O)(=O)c3c(C)noc3/C=C/c3ccc(C)cc3)CC2)cc1 | . | . | . | . | . | 6%[46 µM]
O=c1cc(-c2ccccc2)n(S(=O)(=O)c2ccccc2)o1 | -18% | -5 | 4 | -1% | 25µM* | 17%
COc1ccc(CCNC(=O)c2ccc(-c3ccc([N+](=O)[O-])cc3)o2)cc1OC | -8% | 5 | 23 | 6% | 10µM* | ?
Cc1oc2c(c1C(=O)Nc1cccc3ccccc13)CCCC2 | -12% | 17 | 21 | 3% | ? | ?
CN(C)C(=O)c1ccc(-c2ccc3ncnc(NCCN4CCOCC4)c3c2)cc1 | . | . | . | . | ? | 2%
CC(C)CN1CCCC2(CCN(C(=O)c3cccc(F)c3)CC2)C1 | -5% | . | . | -1% | ? | .
O=C(NCCc1ccccc1)C(=O)NC1CCCCC1 | 5% | 11 | -1 | -2% | 7% | 6%
CCC(C)[C@H](NC(=O)Nc1ccc(C(C)=O)cc1)C(=O)OC (stereo not given in full) | -9% | -4 | -82* | -7% | 0% | 4%
COc1ccc(-c2nn(-c3ccccc3)cc2/C=C(\C#N)S(=O)(=O)c2ccccc2)cc1OC | -22% | . | 42 | -2% | 8.9µM* | -1%
CC(=O)Nc1nc(=S)ss1 | 25µM* | 0 | 22 | 2% | 3.2µM* | 7%
O=C(CN1C(=O)S/C(=C/c2cccnc2)C1=O)N1CCOCC1 | -8% | . | 5 | -2% | ? | ?
CC(=O)Nc1ccc(S(=O)(=O)NCC2CCC(C(=O)NCCc3ccc(C)cc3)CC2)cc1 (stereo not given) | . | . | . | . | . | 8%[46 µM]
CCOC(=O)Cc1csc(NC(=O)NC2(C(F)(F)F)Oc3ccc(Cl)cc3O2)n1 (stereo not given) | -18% | -2 | ? | 2% | -8% | ?
CCOC(=O)CSc1nnc(-c2ccc(OC)cc2)n1CC | -5% | 9 | 15 | -1% | 2.5µM* | 4%
c1cncc(Nc2nc(-c3cccs3)cs2)c1 | ? | 8 | ? | -1% | 7.9µM* | -1%
C=CCOC(=O)C(C(C)=O)C(NC(=O)OC)c1cccc(C(F)(F)F)c1 (stereo not given) | . | . | . | . | 17%[13.5 µM] | .
O=C(N1CCN(Cc2ccccc2)CC1)C12CC3CC(CC(C3)C1)C2 | -3% | -2 | 27 | 0% | 6.3µM* | -24%
CCOC(=O)c1ccc(NC(=O)CN(Cc2ccc(C)cc2)S(=O)(=O)c2ccc(C)cc2)cc1 | . | -11 | . | . | . | .
COc1ccc2c(c1)c1nnc(SC)nc1n2C | -12% | 3 | -88* | -1% | 7% | ?
CCCCn1c(SCC(=O)N2c3ccccc3Sc3ccccc32)nc2c1c(=O)n(C)c(=O)n2C | -19% | -1 | 389 | 5% | ? | -27%
Cc1ccc(-n2c(=O)c3c(c4cc(C)ccc4n3C)n(CC(=O)NCCC3=CCCCC3)c2=O)cc1 | . | . | . | . | . | -1%[46 µM]
COc1ccc(NC(=O)N2CCCC3(CCN(S(C)(=O)=O)CC3)C2)cc1 | 3% | . | . | -3% | 1% | .
CCOC(=O)N1CCN(c2c(NCc3ccccc3OC)c(=O)c2=O)CC1 | 16µM* | 7 | -19 | -2% | ? | -12%
O=C(c1ccco1)N1CCN(S(=O)(=O)c2ccc(Br)s2)CC1 | ? | 11 | -6 | -1% | 8.9µM* | -11%
SMILES | HPGD inh | IMPase inh | PNC assembly inh | KinaseGlo FLuc | ALDH1A1 block | LMNA splice mod
C[C@H](c1ccccc1)N1C(=O)[C@H]2[C@@H]3[C@H](O)[C@H](O)CC(=O)[C@H]3CC[C@H]2C1=O | . | . | . | . | 9%[13.5 µM] | .
CCOC(=O)c1c(C)c(C(=O)NCc2ccc(OC)cc2)c(C)n1C | . | . | . | 3% | 7.9µM* | .
CCOc1ccc(Cl)cc1/C=N/NC(=O)c1ccccc1 | -20% | . | -7 | 3% | -1% | -7%
COc1cccc(CNC(=O)CSc2n[nH]c(-c3ccccc3Cl)n2)c1OC | . | . | . | . | . | -5%[46 µM]
Cc1cccc(-n2ncc3c(NNC(=O)c4ccccc4Cl)ncnc32)c1 | . | . | . | . | . | -15%[46 µM]
CSc1nnc(-c2ccc([N+](=O)[O-])cc2)o1 | . | . | . | -2% | -15% | ?
COc1cccc(Nc2ncc3nc(C)c(=O)n(C4CC4)c3n2)c1 | . | . | . | . | 18% | -15%
O=C(Nc1ccccc1C(=O)NCc1ccco1)c1ccccc1 | -12% | 15 | ? | -1% | -8% | 7%
Cc1cc(C(=O)Nc2ccc(N3CCOCC3)c(Cl)c2)c(C)o1 | . | . | . | . | -2% | -4%[46 µM]
Cc1ccc(N(Cc2ccccc2)Cc2ccccc2)cc1 | -5% | . | . | -3%[7.66 µM] | 9%[13.5 µM] | .
COc1cc(OC)c(C#N)c(S(=O)Cc2ccccc2)c1 (stereo not given) | -4% | 2 | 32 | -3% | 14µM* | 16%
Clc1ccccc1-c1nc(/C=N/N2CCOCC2)c2ccccn12 | . | . | . | -2% | 40µM* | -14%[46 µM]
O=C1N=C(N2CCOCC2)S/C1=C/c1ccc(-c2ccccc2Cl)o1 | -18% | 1 | -15 | 3% | -10% | -8%
COc1ccccc1NS(=O)(=O)c1cc(NC(=O)c2cccs2)ccc1N1CCCC1 | 8.9µM* | . | 24 | -1% | 13µM* | -16%
Cc1nc(NCCN2CCOCC2)c2nnn(Cc3ccccc3Cl)c2n1 | -12% | 6 | -7 | -5% | 16µM* | -14%
CC(C)N1C(=O)S/C(=C/c2ccc3c(c2)n(C)c(=O)n3C)C1=O | ? | 4 | 85 | -4% | 8.9µM* | ?
CC(=O)c1ccc(N2CCN(C(=O)c3ccc4c(=O)n(-c5ccccc5)c(=O)[nH]c4c3)CC2)cc1 | -29% | -2 | -108* | 2% | 14µM* | ?
Cc1ccc(C(=O)c2cnc3ccccc3c2-c2ccccc2)cc1 | -15% | -5 | 68 | -2% | 13µM* | -5%
Cc1cccc2cc(C#N)c(SCC(=O)N3CCC(C)CC3)nc12 | ? | -2 | -24 | -3% | ? | ?
Fc1ccc(C[n+]2csc3ccccc32)cc1 | 10µM* | 1 | 17 | -3% | 4µM* | ?
O=C(CCCC(=O)NCc1ccc(F)cc1)NCc1ccc(F)cc1 | . | . | . | 7% | 4% | ?
CC1(CC(=O)Nc2ccccc2)NC(=S)N(c2ccccc2)N1 (stereo not given) | . | . | . | 4% | 11µM* | 2%[46 µM]
O=C(NCCc1ccccc1)c1ccc(Br)o1 | ? | 1 | 0 | 0% | ? | 13%
